High-throughput results deposited in PubChem BioAssay by National Center for Advancing Translational Sciences (NCATS).
Most compounds without a hit are left out; they make up all but 8.3% or so of the library.
Gal4-VP16 FLuc = counter-screen for ROR gamma inhibitors: Gal4-VP16 reporter; Drosophila S2 Gal4-VP16 UAS-luciferase, luminescence, 20 h; AID 2546; hit rate 3.5% among 310,000; Potency, µM (series often up to 53.6 µM), for inactives: at the highest dose activity, negative = inhibition, hits mostly inhibitors;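 note: Gal4-VP16 expression switched on by copper sulfate through the metallothionein promoter; potency is the fitted concentration of half-maximal effect; % is set by controls: 0 for no effect and ±100 for the full control effect; nearly all actives have a fitted effect of over 50% in size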
Giardia kill = kills Giardia lamblia; Giardia lamblia trophozoite viability; activity change, % at 7.66 µM, hits read low; hit rate 0.15% among 340,000; AID 540267; in the data active = activity change below about -80%; inconclusive = between about -30% and that limit;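 note: parasites exposed to compound for two days anaerobically before the ATP read; % is set by controls: 0 for no effect and ±100 for the full control effect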
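Trophozoite viability was measured as ATP-dependent luminescence, read 15-30 min after reagent addition. Before that, parasites at 100 cells/well were exposed to compounds for 48 h, anaerobically, at 37 deg C.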
RORgamma inh = inhibitors of mouse ROR gamma transcriptional activity | Drosophila S2 Gal4-RORgamma UAS-luciferase reporter, 20 h | Potency, µM (series often up to 53.6 µM), for the others: at the top dose activity change, negative = inhibition, actives largely listed as inhibitors | hit rate 5.4% among 310,000 | AID 2551; note: potency is the fitted concentration of half-maximal effect; % is set by controls: 0 for no effect and ±100 for the full control effect; nearly all actives have a fitted effect of over 60% in size
Target sequence (P51450 whole entry, looked up, the tested form may be a part): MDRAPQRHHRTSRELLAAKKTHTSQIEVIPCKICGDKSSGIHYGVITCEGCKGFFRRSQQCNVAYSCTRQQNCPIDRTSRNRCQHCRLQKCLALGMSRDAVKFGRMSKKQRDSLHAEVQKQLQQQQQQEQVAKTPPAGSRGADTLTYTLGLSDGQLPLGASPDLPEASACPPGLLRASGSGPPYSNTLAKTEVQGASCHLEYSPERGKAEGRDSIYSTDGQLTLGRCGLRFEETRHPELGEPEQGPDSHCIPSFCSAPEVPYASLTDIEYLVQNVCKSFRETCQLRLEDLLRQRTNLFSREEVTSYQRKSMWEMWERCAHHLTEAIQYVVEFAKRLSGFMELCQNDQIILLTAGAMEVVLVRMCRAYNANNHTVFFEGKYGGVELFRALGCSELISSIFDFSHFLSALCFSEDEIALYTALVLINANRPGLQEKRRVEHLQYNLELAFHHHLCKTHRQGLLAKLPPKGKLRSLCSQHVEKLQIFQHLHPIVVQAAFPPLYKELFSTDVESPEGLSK
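Stable Schneider cell line, Gal4 DNA-binding domain fused to ROR gamma, UAS-luciferase. Cmpd 1 hr RT → CuSO4 700 uM final → 20 hr RT → luciferase reagent 10 min → luminescence.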
MCF10A rerep = DNA re-replication induction in MCF 10a cells. hit rate 2.9% among 350,000. MCF 10A DNA re-replication, Hoechst nuclear intensity, 48 h. AID 624296. Potency, µM (highest dose often 46.1 µM), inactives show at the top dose activity, positive = re-replication, hits mostly activators; note: potency is the fitted concentration of half-maximal effect; % of control where 0% means no effect; nearly all actives have a fitted effect of over 50% in size
Chronic BCR inh = blocks chronic active B-cell receptor signaling; Potency, µM (doses to about 46.1 µM), for inactives: top-dose activity change, negative = inhibition, hits mostly inhibitors; AID 493014; hit rate 0.05% among 340,000; ABC-DLBCL IkBa-CBG/CBR reporter, luminescence ratio, 4 h; active = well fitted inhibition curve with a large enough effect in the signal ratio, with a control signal flat, not every such curve was filed as active; inconclusive = small, poorly fitted or top-dose-only effect, or effect the other way, or a change in a side signal; the % refers to the signal ratio;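 note: potency is the fitted concentration of half-maximal effect; plate controls were basal doxycycline-induced cells for no effect and cells given 10 µM MG132 for full effect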
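Doxycycline induced both beetle luciferases in TMD8 lymphoma cells; IKK-driven degradation limits the IkappaBalpha-fused green signal, while red luminescence normalises for cell number and nonspecific effects. Compounds tested up to 46 uM, 4 hrs.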
SW480 rereplic = inducers of DNA re-replication in SW480 colon cancer cells; SW480 DNA re-replication, Hoechst DNA content imaging, 48 h; Potency, µM (doses to about 46.1 µM), without a hit: at the top dose re-replication activation, hits mostly activators; hit rate 1.8% among 340,000; AID 624297; note: potency is the fitted concentration of half-maximal effect; % of control where 0% means no effect; nearly all actives have a fitted effect of over 55% in size
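Hoechst fluorescence of nuclei (405 nm excitation, 500-530 nm emission) measured by plate-scanning imager after 48 hr compound exposure at 37 C; re-replication scored as increased number of nuclei with elevated intensity.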
Numbers without * were called inactive; ? = inconclusive; . = no result given; [ ] = remark or other dose. Unless noted, calls come from the whole dose curve; as a rule, active = well fitted curve in the direction sought with a large enough effect; inconclusive = small, poorly fitted or top-dose-only effect, or another doubt; inactive = no such curve, though single readings can be large; an effect the other way counts as inactive or inconclusive.

SMILES	Gal4-VP16 FLuc	Giardia kill	RORgamma inh	MCF10A rerep	Chronic BCR inh	SW480 rereplic
O=S(=O)(Nc1cccc(-c2ccc(N3CCOCC3)nn2)c1)c1cc(C(F)(F)F)ccc1Cl	.	.	.	.	3%	.
Cn1nc(-c2ccc(F)cc2)nc2c(=O)n(C)c(=O)nc1-2	.	-89*	.	.	.	.
CN1CCN(C2Cc3cc(Cl)ccc3Sc3cc(F)ccc32)CC1 (centres undefined)	.	-10	.	?	.	?
Cc1ccccc1-c1ccc2ncnc(NCc3cccnc3)c2c1	?	.	39%	.	.	.
O=C(NCC(=O)N1CCCC(C(F)(F)F)C1)c1ccccc1Br (centres undefined)	.	3	.	2%	-14%	4%
COc1cc(C(=O)Nc2ccc(N3CCOCC3)cc2)ccc1OCc1c(C)noc1C	-21%	-19	?	-3%	-1%	2%
COc1cc(/C=N/Nc2ccc([N+](=O)[O-])cn2)cc(OC)c1O	13%	16	47%	21µM*	1%	16µM*
COc1ccc(C(=O)NC(=S)Nc2cccc(S(=O)(=O)N3CCOCC3)c2)cc1	-9%	-1	22µM*	16µM*	-27%	?
O=C(CNC(=O)C12CC3CC(CC(C3)C1)C2)OCc1ccc(F)cc1Cl	.	-9	.	2%	6%	-44%
CCOC(=O)c1nn(-c2cccc(OC)c2)c2nc(Nc3ccccc3)cc(=O)n12	?	10	114%	?	?	23µM*
COc1ccc(CNC(=S)Nc2ccc(-c3ccccc3)cc2)cc1	7.1µM*	9	?	28%	0%	0%
CC(=O)Nc1cccc2cc(O)ccc12	.	-24	.	-39%	.	1%
Cc1cc(NS(=O)(=O)c2ccc(NC(=O)COc3ccc(C#N)cc3)cc2)nc(C)n1	.	0	.	-1%	2%	-3%
CCCOc1ccc(/C=C/C(=O)Nc2ccc([N+](=O)[O-])cc2)cc1	2%	-15	?	15µM*	5%	3%
Cn1c(O)c(N=Nc2ccccc2)c2ccccc21	3%	-2	-13%	20%	?	2%
CN(c1ccccc1)S(=O)(=O)c1ccc(C(=O)Nc2ccncc2)cc1	.	2	.	11%	-2%	-5%
Cc1cc2cc(CNC(=S)NCc3ccccc3)ccc2n1C	?	-20	18µM*	13%	-1%	-3%
COc1ccc(CNC(=O)COC(=O)c2ccccc2OCC(=O)Nc2ccc(SC(F)F)cc2)cc1	0%	0	-16%	-10%	-4%	10µM*
Cc1ccccc1NC(=S)NC(C)C(c1cccs1)N1CCOCC1 (centres undefined)	22µM*	-2	2.8µM*	0%	-2%	-5%
Cc1ccnc(Nc2nc(-c3sc(C)nc3C)cs2)c1	.	-10	.	23µM*	.	?
CCOc1ccc(C(=O)NC(=S)Nc2ccc(N3CCCCC3)cc2)cc1[N+](=O)[O-]	4µM*	-4	3.2µM*	?	-1%	-8%
COc1ccc(-c2csc(NC(=O)c3cc(C)oc3C)n2)cc1OC	10%	-1	9%	?	0%	?
CCOc1ccc(S(=O)(=O)N2CCN(C)CC2)cc1NC(=O)c1ccccc1F	?	10	4µM*	-4%	2%	3%
CC(C)OC(=O)c1c2c(n3ccccc13)C(=O)c1ccccc1C2=O	-12%	-29	-24%	23%	?	?
Cc1cccc(C(=O)NCc2nnc(SCC(=O)NC3CCCC3)n2C)c1	-19%	-2	-10%	1%	-1%	-16%
SMILES	Gal4-VP16 FLuc	Giardia kill	RORgamma inh	MCF10A rerep	Chronic BCR inh	SW480 rereplic
CC(C)CC(=O)NC(=S)Nc1ccc(S(=O)(=O)N2CCCC2)cc1	-13%	13	16µM*	-6%	-8%	-2%
Cc1ccc2c(c1)C1CN(C)CCC1N2C(=S)NC(=O)c1ccc(Cl)cc1Cl (centres undefined)	0.89µM*	1	0.28µM*	2%	2%	3%
COc1cccc(-c2c(C(=O)N/N=C/c3ccc(C)o3)nnn2-c2nonc2N)c1	?	-28	10µM*	9%	?	-1%
CCc1ccc(NC(=O)CCn2c(-c3ccc(OC)cc3)cc(C(C)=O)c2C)cc1	.	.	.	.	-3%	.
COc1ccc(S(=O)(=O)N2CCCCC2)cc1NC(=O)CCNC(=O)c1ccc(Br)cc1	.	-5	.	1%	-1%	-5%
Cc1c([N+](=O)[O-])c(C(=O)NC2CCCCC2)nn1C	-7%	3	11%	4%	4%	1%
COc1cc(CNc2ccc3[nH]c(=O)[nH]c3c2)ccc1OCc1ccc(F)cc1	3%	-16	?	13%	-10%	14%
COCC(=O)N1CCC(Oc2ccc(C(=O)N3C[C@@H](C)O[C@@H](C)C3)cc2)CC1	16%	16	9%	-1%	0%	-1%
COc1cccc(C(=O)CC(=O)C(=O)Nc2cc(OC)ccc2OC)c1	?	-8	11µM*	-2%	?	-2%
CCOC(=O)/C(=C\c1ccc(OC)c(OC)c1)C(=O)c1cccnc1	-2%	0	-18%	26µM*	?	20%
Oc1ccc(N=Cc2ccc(O)c(O)c2)cc1	10µM*	-1	4.5µM*	?	13%	?
COCC(=O)N1CCC(Oc2ccc(C(=O)N3C[C@@H]4CCC[C@H]3C4)cc2)CC1	-4%	-22	3%	4%	?	-6%
C(=C\c1ccccc1)/CSc1nnc(-c2ccccc2)n1Cc1ccco1	?	-11	13%	5.2µM*	?	23µM*
O=C(/C=C(\O)c1ccccc1)c1ccccc1O	4.5µM*	.	4.5µM*	.	.	.
CCN(CC)C(=O)Oc1ccc2c(=O)c(-c3ccc(OC)cc3)c(C)oc2c1	5%	-3	?	?	-9%	2%
Oc1cccc2ccc(Nc3ccccn3)nc12	2%	-4	12%	5.8µM*	?	?
COc1ccc(/C=N/NC(=S)Nc2ccccc2)cc1COc1ccc(F)cc1	0.89µM*	-23	0.35µM*	?	?	2%
C=CCn1c(=S)[nH]c2nc3c(cc2c1=O)CCCC3	7.1µM*	13	7.1µM*	?	?	1%
CCCC(=O)Nc1nc2ccc(OCC)cc2s1	-26%	13	?	6%	-10%	-1%
Cc1noc(C)c1COc1cccc(C(=O)N(C)Cc2nc3ccccc3c(=O)[nH]2)c1	.	3	.	-8%	-6%	1%
